# According to PubChem BioAssay (EPA / NIEHS):
# Results filed as inconclusive are left out. Active and inactive are the calls of the source. The calls were made as follows: active = hit-call score of the fitted dose curve at least 0.9, where 1 is the maximum; inconclusive = response in the unintended direction; inactive = score below 0.9. Peptide text beside a SMILES is read from it.
# Experiments:
# [1] = target: human Peroxisome Proliferator-activated Receptor delta (PPARd), PPARD (gene 5467) (UniProt Q03181); assay: ATG_PPARd_TRANS: Attagene TRANS-FACTORIAL HepG2 Assay for human Peroxisome Proliferator-activated Receptor delta (PPARd) (AID 2283002)
# Method in brief: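 HepG2 cells transiently transfected with multiplexed GAL4-UAS reporter units and exogenous chimeric NR-Gal4 proteins; 24 h compound exposure. Reporter mRNA measured by RT-PCR, 6-FAM labelling, HpaI digestion and capillary electrophoresis; gain of signal versus DMSO.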
# [2] = target: human Retinoic Acid Receptor beta (RARb), RARB (gene 5915) (UniProt P10826); assay: ATG_RARb_TRANS: Attagene TRANS-FACTORIAL HepG2 Assay for human Retinoic Acid Receptor beta (AID 2283004)
# Method in brief: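 HepG2 cells transiently transfected with multiplexed GAL4-UAS reporter units expressing chimeric NR–Gal4 fusions; 24 h compound exposure. Reporter mRNA quantified by RT-PCR, 6-FAM labelling, HpaI digestion and capillary electrophoresis; gain-of-signal fitted against DMSO baseline.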
# [3] = target: Retinoic acid receptor alpha (Homo sapiens) (UniProt P10276); assay: ATG_RARa_TRANS: Attagene TRANS-FACTORIAL HepG2 Assay for human Retinoic Acid Receptor alpha (RARa) (AID 2283005)
# Method in brief: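 HepG2 cells transiently transfected with multiple reporter units expressing chimeric RARα-GAL4 fusion, with GAL4-UAS-driven reporters. After 24 h compound exposure, reporter mRNA induction quantified by RT-PCR and capillary electrophoresis with fluorescent labeling; gain-of-signal fitted relative to DMSO control.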
# [4] = target: Peroxisome proliferator-activated receptor gamma (Homo sapiens) (UniProt P37231); assay: ATG_PPARg_TRANS: Attagene TRANS-FACTORIAL HepG2 Assay for human Peroxisome Proliferator-activated Receptor-gamma (PPARg) (AID 2283007)
# Method in brief: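 Endpoint reflects upward reporter mRNA change versus DMSO controls. Setup: transiently transfected HepG2, GAL4-UAS reporters driven by chimeric NR-Gal4, 24 h incubation, RT-PCR with capillary electrophoresis read-out.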
# [5] = target: Nuclear receptor subfamily 1 group I member 2 (Homo sapiens) (UniProt O75469); assay: ATG_PXR_TRANS: Attagene TRANS-FACTORIAL HepG2 Assay for human Pregnane X Receptor (PXR) (AID 2283008)
# Method in brief: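 Measures mRNA induction of a GAL4-UAS-driven reporter in human HepG2 cells transiently expressing PXR fused to Gal4, following 24 h treatment. DMSO served as negative control and baseline.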
# [6] = target: human RAR-related Orphan Receptor beta (RORb), RORB (gene 6096) (UniProt Q92753); assay: ATG_RORb_TRANS: Attagene TRANS-FACTORIAL HepG2 Assay for human RAR-related Orphan Receptor beta (RORb) (AID 2283010)
# Method in brief: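 Readout is reporter-gene mRNA induction, detected as fluorescence after RT-PCR and capillary electrophoresis, fitted for gain of signal against DMSO controls. Transiently transfected HepG2 liver cells carrying GAL4-UAS reporter constructs were treated for 24 hours.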
# [7] = target: Retinoic acid receptor RXR-alpha (Homo sapiens) (UniProt P19793); assay: ATG_RXRa_TRANS: Attagene TRANS-FACTORIAL HepG2 Assay for human Retinoid X Receptor alpha (RXRa) (AID 2283012)
# Method in brief: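 Transient transfection of human HepG2 with multiple GAL4-UAS reporter constructs; 24 h compound exposure; total RNA isolated, reverse-transcribed, PCR-amplified, 6-FAM labelled, HpaI-cut, resolved by capillary electrophoresis. Positive-direction fit versus DMSO.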
# [8] = target: human Retinoid X Receptor beta (RXRb), RXRB (gene 6257) (UniProt P28702); assay: ATG_RXRb_TRANS: Attagene TRANS-FACTORIAL HepG2 Assay for human Retinoid X Receptor beta (RXRb) (AID 2283013)
# Method in brief: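 Transfect HepG2 with GAL4-UAS multi-reporter constructs (chimeric NR-Gal4, TRANS format); dose compound 24 h; isolate RNA, RT-PCR, FAM primer extension, HpaI digest; quantify by capillary electrophoresis; positive direction vs DMSO.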
# [9] = target: human Thyroid Receptor alpha (THRa1), THRA (gene 7067) (UniProt P10827); assay: ATG_THRa1_TRANS: Attagene TRANS-FACTORIAL HepG2 Assay for human Thyroid Receptor alpha (THRa1) (AID 2283014)
# Method in brief: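 HepG2 cells transiently transfected with multiplexed GAL4-UAS reporter units for exogenous chimeric THRa1-Gal4; reporter mRNA measured 24 h after dosing by RT-PCR, 6-FAM labelling, HpaI digestion and capillary electrophoresis. Gain-of-signal fitted versus DMSO baseline.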
# [10] = target: human RAR-related Orphan Receptor gamma (RORg), RORC (gene 6097) (UniProt P51449); assay: ATG_RORg_TRANS: Attagene TRANS-FACTORIAL HepG2 Assay for human RAR-related Orphan Receptor gamma (RORg) (AID 2283011)
# Method in brief: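 Readout: reporter transcript induction (RT-PCR, fluorescent primer extension, capillary electrophoresis) after 24 h compound exposure of transiently transfected HepG2 cells carrying a RORg-Gal4 chimera and GAL4-UAS reporters; DMSO served as baseline, with increasing signal fitted.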
# [11] = target: human Retinoic Acid Receptor gamma (RARg), RARG (gene 5916) (UniProt P13631); assay: ATG_RARg_TRANS: Attagene TRANS-FACTORIAL HepG2 Assay for human Retinoic Acid Receptor gamma (RARg) (AID 2283009)
# Method in brief: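 Transient transfection of HepG2 with multi-reporter constructs, then 24 h chemical treatment. Total RNA isolated, reverse-transcribed, PCR-amplified, fluorescently labelled and resolved by capillary electrophoresis; activity scored as mRNA induction versus DMSO.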
# Chain of Nuclear receptor subfamily 1 group I member 2 (Homo sapiens) (O75469 whole entry, looked up, the tested form may be a part): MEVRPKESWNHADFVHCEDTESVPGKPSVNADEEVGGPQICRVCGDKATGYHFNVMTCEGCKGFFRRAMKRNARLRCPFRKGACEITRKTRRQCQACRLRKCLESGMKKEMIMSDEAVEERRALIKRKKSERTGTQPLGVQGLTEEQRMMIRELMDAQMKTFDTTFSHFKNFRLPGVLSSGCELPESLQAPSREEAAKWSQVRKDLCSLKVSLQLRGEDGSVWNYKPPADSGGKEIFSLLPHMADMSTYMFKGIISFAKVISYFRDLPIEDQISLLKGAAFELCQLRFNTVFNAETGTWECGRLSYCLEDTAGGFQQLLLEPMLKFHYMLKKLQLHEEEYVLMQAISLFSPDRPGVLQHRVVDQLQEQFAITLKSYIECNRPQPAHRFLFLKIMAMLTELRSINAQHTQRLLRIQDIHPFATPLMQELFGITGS
# Chain of human RAR-related Orphan Receptor gamma (RORg), RORC (gene 6097) (P51449 whole entry, looked up, the tested form may be a part): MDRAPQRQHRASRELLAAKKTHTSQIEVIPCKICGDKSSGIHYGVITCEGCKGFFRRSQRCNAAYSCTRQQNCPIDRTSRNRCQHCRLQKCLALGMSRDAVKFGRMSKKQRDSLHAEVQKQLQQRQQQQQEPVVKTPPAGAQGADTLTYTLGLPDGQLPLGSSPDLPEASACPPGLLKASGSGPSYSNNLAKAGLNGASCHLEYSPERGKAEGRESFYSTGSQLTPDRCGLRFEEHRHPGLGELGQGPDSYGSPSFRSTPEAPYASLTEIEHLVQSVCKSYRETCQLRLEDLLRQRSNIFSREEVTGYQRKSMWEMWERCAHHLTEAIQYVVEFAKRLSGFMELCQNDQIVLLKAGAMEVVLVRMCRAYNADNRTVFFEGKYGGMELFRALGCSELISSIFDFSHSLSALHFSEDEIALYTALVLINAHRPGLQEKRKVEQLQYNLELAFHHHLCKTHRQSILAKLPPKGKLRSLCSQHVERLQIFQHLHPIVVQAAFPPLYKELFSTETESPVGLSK
# Chain of human Retinoid X Receptor beta (RXRb), RXRB (gene 6257) (P28702 whole entry, looked up, the tested form may be a part): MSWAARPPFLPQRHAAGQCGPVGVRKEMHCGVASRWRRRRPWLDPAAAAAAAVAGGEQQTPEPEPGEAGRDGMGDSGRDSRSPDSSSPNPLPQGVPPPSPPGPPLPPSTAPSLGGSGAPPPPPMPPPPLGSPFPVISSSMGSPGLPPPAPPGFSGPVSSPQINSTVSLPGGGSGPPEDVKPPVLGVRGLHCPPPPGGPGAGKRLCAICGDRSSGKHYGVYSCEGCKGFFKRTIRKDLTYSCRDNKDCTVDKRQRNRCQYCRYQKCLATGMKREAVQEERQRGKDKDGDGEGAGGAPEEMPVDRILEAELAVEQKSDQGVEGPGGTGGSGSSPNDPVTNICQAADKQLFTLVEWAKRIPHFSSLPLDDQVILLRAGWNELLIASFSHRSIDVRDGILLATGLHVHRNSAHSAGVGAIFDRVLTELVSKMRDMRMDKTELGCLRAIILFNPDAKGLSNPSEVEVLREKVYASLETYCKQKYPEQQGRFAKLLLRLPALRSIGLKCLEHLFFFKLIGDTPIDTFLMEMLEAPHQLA
# Chain of Retinoic acid receptor RXR-alpha (Homo sapiens) (P19793 whole entry, looked up, the tested form may be a part): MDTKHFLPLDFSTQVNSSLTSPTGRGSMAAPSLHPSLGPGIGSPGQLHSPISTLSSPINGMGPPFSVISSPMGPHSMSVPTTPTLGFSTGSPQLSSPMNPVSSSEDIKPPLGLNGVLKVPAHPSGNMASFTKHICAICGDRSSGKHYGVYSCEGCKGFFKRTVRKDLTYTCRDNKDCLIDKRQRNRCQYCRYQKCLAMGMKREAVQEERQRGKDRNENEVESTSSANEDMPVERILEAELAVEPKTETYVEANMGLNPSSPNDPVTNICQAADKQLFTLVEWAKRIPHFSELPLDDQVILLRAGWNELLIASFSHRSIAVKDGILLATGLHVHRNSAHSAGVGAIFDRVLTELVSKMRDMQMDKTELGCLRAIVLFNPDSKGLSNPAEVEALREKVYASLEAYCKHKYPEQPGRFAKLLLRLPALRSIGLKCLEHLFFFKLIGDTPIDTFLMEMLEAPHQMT
# Chain of Retinoic acid receptor alpha (Homo sapiens) (P10276 whole entry, looked up, the tested form may be a part): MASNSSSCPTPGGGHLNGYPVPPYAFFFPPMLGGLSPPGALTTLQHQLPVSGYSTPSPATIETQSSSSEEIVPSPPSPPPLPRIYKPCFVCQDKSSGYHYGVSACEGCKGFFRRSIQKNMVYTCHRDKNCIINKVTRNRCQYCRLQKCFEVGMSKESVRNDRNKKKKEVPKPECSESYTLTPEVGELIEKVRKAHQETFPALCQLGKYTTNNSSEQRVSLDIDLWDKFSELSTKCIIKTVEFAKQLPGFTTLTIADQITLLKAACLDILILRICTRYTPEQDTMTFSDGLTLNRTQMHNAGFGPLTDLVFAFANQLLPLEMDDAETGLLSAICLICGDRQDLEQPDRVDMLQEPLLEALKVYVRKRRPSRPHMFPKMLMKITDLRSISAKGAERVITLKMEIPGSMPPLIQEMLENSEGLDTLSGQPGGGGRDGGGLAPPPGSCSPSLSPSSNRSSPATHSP
# Chain of human Retinoic Acid Receptor gamma (RARg), RARG (gene 5916) (P13631 whole entry, looked up): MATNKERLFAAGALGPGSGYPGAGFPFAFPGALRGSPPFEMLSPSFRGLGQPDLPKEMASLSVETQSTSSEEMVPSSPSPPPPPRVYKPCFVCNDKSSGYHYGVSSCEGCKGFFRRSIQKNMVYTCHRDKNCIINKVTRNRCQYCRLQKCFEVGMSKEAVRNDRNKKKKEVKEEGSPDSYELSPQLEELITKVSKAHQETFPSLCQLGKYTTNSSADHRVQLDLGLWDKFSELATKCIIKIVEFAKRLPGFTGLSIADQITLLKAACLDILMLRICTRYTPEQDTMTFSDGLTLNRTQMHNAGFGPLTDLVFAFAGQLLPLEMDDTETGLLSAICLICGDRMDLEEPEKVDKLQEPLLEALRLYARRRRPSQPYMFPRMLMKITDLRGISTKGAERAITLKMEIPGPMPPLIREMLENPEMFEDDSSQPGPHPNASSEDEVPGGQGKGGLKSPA
# Chain of human Peroxisome Proliferator-activated Receptor delta (PPARd), PPARD (gene 5467) (Q03181 whole entry, looked up, the tested form may be a part): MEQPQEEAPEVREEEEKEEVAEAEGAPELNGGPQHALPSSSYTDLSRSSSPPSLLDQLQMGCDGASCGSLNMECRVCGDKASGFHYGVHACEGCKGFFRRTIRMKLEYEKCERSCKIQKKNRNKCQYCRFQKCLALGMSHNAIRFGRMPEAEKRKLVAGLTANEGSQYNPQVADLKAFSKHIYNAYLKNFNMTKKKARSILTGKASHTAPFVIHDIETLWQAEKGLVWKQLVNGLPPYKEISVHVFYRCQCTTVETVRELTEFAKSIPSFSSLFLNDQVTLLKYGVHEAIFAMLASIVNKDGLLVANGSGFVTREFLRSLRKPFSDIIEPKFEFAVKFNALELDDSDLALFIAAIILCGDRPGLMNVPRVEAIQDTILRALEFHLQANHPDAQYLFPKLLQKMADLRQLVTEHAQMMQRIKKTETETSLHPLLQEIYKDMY
# Chain of human RAR-related Orphan Receptor beta (RORb), RORB (gene 6096) (Q92753 whole entry, looked up, the tested form may be a part): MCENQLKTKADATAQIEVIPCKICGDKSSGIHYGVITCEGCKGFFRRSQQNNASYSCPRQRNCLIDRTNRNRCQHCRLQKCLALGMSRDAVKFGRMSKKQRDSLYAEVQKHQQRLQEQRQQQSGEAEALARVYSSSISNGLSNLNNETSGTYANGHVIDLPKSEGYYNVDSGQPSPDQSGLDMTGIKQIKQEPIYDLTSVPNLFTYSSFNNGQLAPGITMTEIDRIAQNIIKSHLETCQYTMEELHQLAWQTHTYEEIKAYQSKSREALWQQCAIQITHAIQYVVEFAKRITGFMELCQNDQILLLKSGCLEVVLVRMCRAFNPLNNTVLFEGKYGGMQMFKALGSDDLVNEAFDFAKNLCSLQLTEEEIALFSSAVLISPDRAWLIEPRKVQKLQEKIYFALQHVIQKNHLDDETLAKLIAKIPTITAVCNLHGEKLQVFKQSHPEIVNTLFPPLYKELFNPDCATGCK
# Chain of human Retinoic Acid Receptor beta (RARb), RARB (gene 5915) (P10826 whole entry, looked up, the tested form may be a part): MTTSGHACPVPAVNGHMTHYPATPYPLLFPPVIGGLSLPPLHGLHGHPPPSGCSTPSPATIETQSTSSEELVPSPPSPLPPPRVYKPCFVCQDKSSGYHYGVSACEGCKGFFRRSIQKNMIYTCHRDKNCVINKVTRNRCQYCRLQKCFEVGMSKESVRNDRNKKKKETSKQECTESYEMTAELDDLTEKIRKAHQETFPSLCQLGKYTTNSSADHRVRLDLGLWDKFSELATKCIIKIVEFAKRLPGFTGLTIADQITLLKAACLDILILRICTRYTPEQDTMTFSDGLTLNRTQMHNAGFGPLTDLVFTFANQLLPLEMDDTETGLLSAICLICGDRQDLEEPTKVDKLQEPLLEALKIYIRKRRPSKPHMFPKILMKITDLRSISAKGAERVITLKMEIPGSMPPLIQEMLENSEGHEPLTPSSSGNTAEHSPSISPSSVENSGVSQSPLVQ
# Chain of Peroxisome proliferator-activated receptor gamma (Homo sapiens) (P37231 whole entry, looked up, the tested form may be a part): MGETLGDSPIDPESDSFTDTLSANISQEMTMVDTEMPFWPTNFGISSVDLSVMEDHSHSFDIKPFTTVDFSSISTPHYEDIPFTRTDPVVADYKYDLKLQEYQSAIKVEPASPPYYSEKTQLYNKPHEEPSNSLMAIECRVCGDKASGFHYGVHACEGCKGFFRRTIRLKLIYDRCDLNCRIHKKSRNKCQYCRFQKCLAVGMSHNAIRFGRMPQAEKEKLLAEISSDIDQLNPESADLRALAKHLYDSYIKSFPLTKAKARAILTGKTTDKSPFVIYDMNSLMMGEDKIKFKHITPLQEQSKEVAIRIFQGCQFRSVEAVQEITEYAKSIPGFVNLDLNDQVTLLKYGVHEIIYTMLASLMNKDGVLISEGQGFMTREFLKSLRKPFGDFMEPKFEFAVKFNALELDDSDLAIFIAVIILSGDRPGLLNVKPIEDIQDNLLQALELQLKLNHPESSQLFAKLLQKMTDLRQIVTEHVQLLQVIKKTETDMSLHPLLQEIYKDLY
structure (smiles),measurement,setting,value
CCCCC(CC)COC(=O)/C=C/c1ccc(OC)cc1 (stereo not given),outcome,[1],inactive
same,outcome,[2],inactive
same,outcome,[3],inactive
same,outcome,[4],inactive
same,outcome,[5],inactive
same,outcome,[6],inactive
same,outcome,[7],inactive
same,outcome,[8],inactive
same,outcome,[9],inactive
CCC(C)C(=O)OC (stereo not given),outcome,[1],inactive
same,outcome,[2],inactive
same,outcome,[3],inactive
same,outcome,[4],inactive
same,outcome,[5],inactive
same,outcome,[6],inactive
same,outcome,[10],inactive
same,outcome,[7],inactive
same,outcome,[8],inactive
Cn1cccc1,outcome,[1],inactive
same,outcome,[3],inactive
same,outcome,[4],inactive
same,outcome,[5],inactive
same,outcome,[6],inactive
same,outcome,[10],inactive
same,outcome,[7],inactive
same,outcome,[8],inactive
c1ccc(-c2nc3ccccc3[nH]2)cc1,outcome,[1],inactive
same,outcome,[4],inactive
same,AC50,[5],23.4 µM (active)
same,outcome,[7],inactive
same,outcome,[8],inactive
same,outcome,[9],inactive
OCCCc1ccccc1,outcome,[1],inactive
same,outcome,[3],inactive
same,outcome,[4],inactive
same,outcome,[5],inactive
same,outcome,[6],inactive
same,outcome,[8],inactive
C=C(C)C(=O)OCCOC(=O)C(=C)C,outcome,[1],inactive
same,outcome,[2],inactive
same,outcome,[3],inactive
same,AC50,[4],62.2 µM (active)
same,outcome,[5],inactive
same,outcome,[6],inactive
same,outcome,[7],inactive
same,outcome,[8],inactive
CC(=O)OCCc1ccccc1,outcome,[1],inactive
same,outcome,[2],inactive
same,outcome,[7],inactive
same,outcome,[8],inactive
same,outcome,[9],inactive
CC(C)c1cc(C(C)C)cc(C(C)C)c1,outcome,[1],inactive
same,outcome,[3],inactive
same,outcome,[4],inactive
same,AC50,[5],26.9 µM (active)
same,AC50,[7],6.06 µM (active)
same,AC50,[8],0.399 µM (active)
CC(C)OC(=O)c1ccccc1,outcome,[1],inactive
same,outcome,[2],inactive
same,outcome,[3],inactive
same,outcome,[11],inactive
same,outcome,[6],inactive
same,outcome,[10],inactive
C=Cc1ccc(OC(C)=O)cc1,outcome,[1],inactive
same,outcome,[2],inactive
same,outcome,[4],inactive
same,outcome,[5],inactive
same,outcome,[6],inactive
same,outcome,[7],inactive
same,outcome,[8],inactive
same,outcome,[9],inactive
Cc1cc(C)n(CO)n1,outcome,[1],inactive
same,outcome,[2],inactive
same,outcome,[4],inactive
same,outcome,[8],inactive
CC(C)(O)Cc1ccccc1,outcome,[1],inactive
same,outcome,[2],inactive
same,outcome,[3],inactive
same,outcome,[5],inactive
same,outcome,[6],inactive
same,outcome,[9],inactive
CC(C)=NNC(N)=S,outcome,[1],inactive
same,outcome,[2],inactive
same,outcome,[5],inactive
same,outcome,[7],inactive
same,outcome,[8],inactive
same,outcome,[9],inactive
O=C(O)CCCC(=O)O,outcome,[1],inactive
same,outcome,[4],inactive
same,outcome,[5],inactive
C=CC(=O)O[C@H]1C[C@@H]2CC[C@@]1(C)C2(C)C,outcome,[1],inactive
same,outcome,[4],inactive
same,AC50,[5],26.6 µM (active)
same,outcome,[6],inactive
same,outcome,[7],inactive
same,outcome,[8],inactive
same,outcome,[9],inactive
Nc1ccc(O)c([N+](=O)[O-])c1,outcome,[1],inactive
same,outcome,[4],inactive
same,outcome,[5],inactive
same,outcome,[6],inactive
same,outcome,[7],inactive
same,outcome,[8],inactive
same,outcome,[9],inactive
CCN(CC)c1cccc(C)c1,outcome,[1],inactive
same,outcome,[2],inactive
same,outcome,[3],inactive
same,outcome,[5],inactive
same,outcome,[11],inactive
same,outcome,[10],inactive
same,outcome,[8],inactive
CC1=CP(=O)(c2ccccc2)CC1 (stereo not given),outcome,[1],inactive
same,outcome,[3],inactive
same,outcome,[5],inactive
same,outcome,[11],inactive
same,outcome,[10],inactive
same,outcome,[7],inactive
same,outcome,[8],inactive
same,outcome,[9],inactive
N#Cc1ccc(C(c2ccc(C#N)cc2)n2cncn2)cc1,outcome,[1],inactive
same,outcome,[4],inactive
same,outcome,[5],inactive
same,outcome,[11],inactive
same,outcome,[7],inactive
same,outcome,[8],inactive
CCOC(=O)CC(=O)c1ccccc1,outcome,[1],inactive
same,outcome,[4],inactive
same,outcome,[5],inactive
same,outcome,[10],inactive
CC(C)(CO)COC(=O)C(C)(C)CO,outcome,[1],inactive
same,outcome,[2],inactive
same,outcome,[5],inactive
same,outcome,[6],inactive
same,outcome,[9],inactive
CC(CC(C)C)=NO,outcome,[1],inactive
same,outcome,[3],inactive
same,outcome,[6],inactive
COC(=O)[C@H](Cc1ccccc1)NC(=O)[C@@H](N)CC(=O)O (H-Asp-Phe-OMe),outcome,[1],inactive
same,outcome,[2],inactive
same,outcome,[3],inactive
same,outcome,[5],inactive
same,outcome,[11],inactive
same,outcome,[6],inactive
same,outcome,[9],inactive
N#Cc1ccc(C2CCCc3cncn32)cc1 (stereo not given),outcome,[1],inactive
same,outcome,[2],inactive
same,outcome,[4],inactive
same,outcome,[5],inactive
same,outcome,[11],inactive
CCC(=O)C1CC(C(C)C)CC=C1C (stereo not given),outcome,[1],inactive
same,outcome,[3],inactive
same,AC50,[4],58.3 µM (active)
same,AC50,[5],3.16 µM (active)
same,outcome,[6],inactive
same,outcome,[10],inactive
same,outcome,[7],inactive
COc1nccnc1CC(C)C,outcome,[1],inactive
same,outcome,[2],inactive
same,outcome,[5],inactive
same,outcome,[10],inactive
same,outcome,[9],inactive
C=C(C)C1CC=C(C)C(OC(C)=O)C1 (stereo not given),outcome,[1],inactive
same,outcome,[3],inactive
same,outcome,[4],inactive
same,outcome,[5],inactive
same,outcome,[11],inactive
same,outcome,[6],inactive
same,outcome,[8],inactive
CCCCCCCCCC[N+](C)(CCCCCCCCCC)CCC[Si](OC)(OC)OC,outcome,[1],inactive
same,outcome,[4],inactive
same,outcome,[5],inactive
same,outcome,[7],inactive
same,outcome,[8],inactive
same,outcome,[9],inactive
CC(=O)OC(C)c1ccccc1 (stereo not given),outcome,[2],inactive
